Compound activity: PubChem, several laboratories
Anthrax LF prot = Bacillus anthracis LF protease inhibitors, primary screen, biochemical, multiplex microsphere, MLPCN library; multiplex microsphere protease cleavage assay; AID 588501, 2011; 360,000 compounds, 0.12% hits; Lethal factor (Bacillus anthracis), P15917; inhibition, % at 10 µM; note: plate controls were buffer without enzyme for full effect and enzyme alone for no effect
Target sequence (P15917 whole entry, looked up): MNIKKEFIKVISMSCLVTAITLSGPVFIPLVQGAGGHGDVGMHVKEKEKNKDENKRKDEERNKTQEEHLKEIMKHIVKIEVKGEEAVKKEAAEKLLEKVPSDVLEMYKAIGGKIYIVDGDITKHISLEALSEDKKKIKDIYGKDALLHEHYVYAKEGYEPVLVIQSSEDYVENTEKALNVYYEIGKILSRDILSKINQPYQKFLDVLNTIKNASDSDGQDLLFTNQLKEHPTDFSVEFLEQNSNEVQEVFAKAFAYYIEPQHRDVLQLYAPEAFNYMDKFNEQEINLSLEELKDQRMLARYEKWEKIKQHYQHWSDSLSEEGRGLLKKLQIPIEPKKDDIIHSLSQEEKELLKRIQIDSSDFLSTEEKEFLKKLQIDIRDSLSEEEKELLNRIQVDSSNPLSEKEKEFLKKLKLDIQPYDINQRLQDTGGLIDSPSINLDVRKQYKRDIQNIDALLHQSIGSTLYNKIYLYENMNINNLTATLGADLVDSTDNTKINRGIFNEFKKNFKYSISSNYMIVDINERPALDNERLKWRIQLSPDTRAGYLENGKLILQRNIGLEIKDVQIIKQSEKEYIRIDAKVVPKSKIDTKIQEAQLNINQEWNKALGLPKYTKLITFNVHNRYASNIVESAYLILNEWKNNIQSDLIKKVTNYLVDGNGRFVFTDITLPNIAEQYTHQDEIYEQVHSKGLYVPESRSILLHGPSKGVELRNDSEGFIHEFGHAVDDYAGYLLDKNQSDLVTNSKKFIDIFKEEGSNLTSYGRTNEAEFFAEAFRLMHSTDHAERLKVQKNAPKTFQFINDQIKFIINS
BoNT A protease = BoNT/A light chain protease inhibitors, primary screen, biochemical, flow cytometry, MLPCN library. Botulinum neurotoxin type A light chain protease (Clostridium botulinum A str. ATCC 3502). multiplex microsphere protease substrate cleavage. inhibition, % at 10 µM. 360,000 compounds, 0.17% hits. AID 588499, 2011; note: plate controls were buffer without enzyme for full effect and enzyme alone for no effect
BoNT-F LC inh = BoNT/F light chain protease inhibitors, primary screen, biochemical, flow cytometry, MLPCN library; inhibition, % at 10 µM; Botulinum neurotoxin type F light chain protease (Clostridium botulinum); Multiplex microsphere protease cleavage assay; 360,000 compounds, 0.22% hits; in the data active = inhibition above about 35%, passing the limit was not always enough; inconclusive = no clear call, values can overlap the other calls; note: plate controls were buffer without enzyme for full effect and enzyme alone for no effect
MazEF act = activators of E. coli MazEF toxin-antitoxin RNase, primary screen, biochemical, fluorescence, uHTS; 350,000 compounds, 0.32% hits; FAM/BHQ RNA-DNA oligo cleavage fluorescence, 5 h; activation, % at 20 µM; in the data active = activation above about 50%
Autofluor counter = compound fluorescence in toxin protease inhibitor counterscreen. compound autofluorescence counterscreen, microsphere flow cytometry; hits give high values. fluorescence intensity (concentration not given with the values). 360,000 compounds, 3.1% hits; in the data active = fluorescence intensity above about 16000; inconclusive = no clear call, values can overlap the other calls
The depositor's hits bear a star; ? = inconclusive; . = not tested or not shown. Rows were chosen to be rich in hits. Some 3.7% of all compounds tested hit in one or more screens of this group. Cut-off read from the data, not from the text of the source, unless noted: active = inhibition above about 30%; inconclusive = no clear call, values can overlap the other calls; inactive = below that.

SMILES	Anthrax LF prot	BoNT A protease	BoNT-F LC inh	MazEF act	Autofluor counter
CCn1nc(C)c(C(=O)Nc2cc(Oc3cc(C)cc(C)c3)cc([N+](=O)[O-])c2)c1C	-2	?	1	19	22749*
O/C(=C\c1nc2ccccc2nc1/C=C(\O)c1ccccc1)c1ccccc1	30*	67*	12	-144	4056
CCOc1ccc(N(C(C)C(=O)N2CCCCCC2)S(C)(=O)=O)cc1 (centres undefined)	-1	-1	0	0	3882
CCNC(=S)NNC(=O)c1cccn(Cc2ccc(Cl)cc2)c1=O	0	1	-2	-13	22835*
COc1ccc(N2C(=O)CC(N3CCC(O)(c4ccc(Cl)cc4)CC3)C2=O)cc1 (centres undefined)	-2	?	-6	9	16898*
Cc1cc(C)nc(N2CCCC(C(=O)NC(C)CCc3ccco3)C2)n1 (centres undefined)	-2	?	-2	-2	23504*
NC(=O)c1cc([N+](=O)[O-])ccc1NCc1cccc2ccccc12	-1	0	6	13	3876
CCOc1ccc(C2CC(c3ccccc3)Nc3nc(N)nn32)cc1 (centres undefined)	3	?	5	-4	18914*
CCOC(=O)Cn1c(S(=O)(=O)Cc2cccc(F)c2)nc(-c2ccccc2)c1-c1ccccc1	-5	0	-2	8	7957
COc1ccccc1CNC(=O)c1ccc(-c2ccccc2)cc1	2	0	-6	-1	2499
CCN1C(=O)/C(=C\N(C)C)c2ccccc21	-9	-2	-13	6	7006
CCN(CC)S(=O)(=O)c1cc(NC(=O)C(=O)c2c(-c3ccccc3)cc3ccccn23)ccc1C	-3	-4	-10	8	25900*
Cc1cc(C)cc(C(=O)Oc2coc(CSc3nnc(NC(=O)C4CC4)s3)cc2=O)c1	-1	38*	5	7	2288
O=c1/c(=C/c2cccc3ccccc23)sc2ncnn12	7	0	4	6	4260
Cc1ccc(/C=C2/SC(=S)N(C3CCCCC3)C2=O)o1	24	39*	26	7	3828
O=C(N/N=C/c1ccccc1[N+](=O)[O-])c1ccc2nc[nH]c2c1	?	1	49*	10	4316
O=C(NCc1cccnc1)Nc1cccc(NC(=O)NCc2cccnc2)c1	-3	-8	-13	2	27382*
COc1ccc(-c2nn(-c3ccccc3)cc2/C=C2/SC(=S)N(CCC(=O)O)C2=O)cc1	5	-3	-10	-22	2874
Cc1ccccc1NC(=O)c1ccc(NC(=O)C2CC(=O)OC23CCCCC3)cc1 (centres undefined)	-3	0	-3	-3	4480
O=C(Nc1cc(C(F)(F)F)ccc1N1CCOCC1)c1cncc(Br)c1	-1	-10	-11	3	22690*
CCN(CC)c1ccc(C=Nc2ccc(N(C)C)cc2)c(O)c1	0	7	-20	532*	4280
CCOC(=O)c1c(C)c(C(=O)NCc2ccccc2OC)c(C)n1C	1	-5	-6	-15	22066*
FC(F)(F)/C(=N\P(=S)(N1CCOCC1)N1CCOCC1)N1CCOCC1	-9	?	13	-3	17852*
COc1ccc(CNCCSc2nnnn2C)cc1OC	0	2	0	1	19838*
CCc1ccc(NC(=O)c2cc(-c3ccco3)on2)cc1	-1	-2	-3	-19	24283*
SMILES	Anthrax LF prot	BoNT A protease	BoNT-F LC inh	MazEF act	Autofluor counter
Clc1ccc(Sc2oc(/C=N/n3cnnc3)cc2Br)cc1	1	2	3	2	19698*
Cc1ccc(/C(O)=C2\C(=O)C(=O)N(CCCN3CCOCC3)C2c2ccccc2F)cc1 (centres undefined)	-1	0	0	-8	2882
O=C(N=Nc1c(O)[nH]c2ccc(Cl)cc12)c1cc(-c2cccs2)nc2ccccc12	-3	1	13	-14	8830
O=C(NNc1ccccc1)Nc1ccccc1F	-5	2	-1	-9	3047
CCCOc1ccc(C(=O)c2nc3c(n2O)CCCC3)cc1	3	1	0	3	22563*
CCOc1ccc(C2C(C#N)=C(N)Oc3cc(C)n(CCN(C)C)c(=O)c32)cc1OCC (centres undefined)	-2	0	0	6	16485*
FC(F)(F)c1cnc(N2CCC(=NOCc3ccc(Cl)cc3)CC2)c(Cl)c1	0	4	7	-15	15078
COc1ccc(Cn2c(CCC(=O)Nc3ccccc3)nc3cccnc32)cc1	-1	2	14	4	3486
CCOc1ccc(C(=O)c2nc3c(n2O)CCCCC3)cc1	-1	0	-21	4	3949
CCCN(C)C[C@@H]1OCc2cnnn2CCCC(=O)N([C@H](C)CO)C[C@H]1C	0	0	1	-1	3624
COc1ccc(NC(=S)N(CCCN2CCCC2)Cc2cccn2Cc2ccc(Cl)cc2)cc1Cl	-8	0	-11	8	4517
Clc1ccc(Sc2ccc(/C=N/n3cnnc3)o2)cc1	-1	-1	-12	0	2154
CC(OC(=O)c1ccccc1C(=O)N(C)C1CCCCC1)C(=O)NC1(C#N)CCCCC1 (centres undefined)	.	.	.	-2	.
CCCCNC(=O)NNC(=O)c1ccco1	1	2	14	4	8417
CCC(C(=O)NC1CCCC1)N(Cc1ccco1)C(=O)Cn1nnc(-c2ccc(C)cc2)n1 (centres undefined)	-3	0	-2	-9	19503*
COc1cccc(N(CC(=O)NC(C)(C)C)C(=O)C2CSC(=O)C2)c1 (centres undefined)	-1	1	0	3	20419*
O=C(NCC(F)(F)F)Nc1ccccn1	-2	?	0	7	19809*
O=C(OCC(=O)N1CCCCCC1)c1ccc([N+](=O)[O-])cc1Cl	-2	-1	-3	12	4734
COc1ccc(NC(=O)COc2cccc3c2CCN(C)C3=O)c(OC)c1	-2	0	-5	0	5827
O=C(NCc1ccc(F)cc1)C1C2C=CC3(CN(Cc4cccnc4)C(=O)C13)O2 (centres undefined)	-1	0	-1	8	10821
CCOC(=O)CC(C(=O)OCC)P(=O)(c1ccccc1)c1ccccc1 (centres undefined)	-1	0	-5	-6	2036
CCOC(=O)/C(C(N)=NCCCO)=C(/O)c1ccccc1	1	1	-5	11	7115
NC1=NC2(CCCCC2)N(c2cccc(Cl)c2)C(N)=N1	-1	-1	-3	1	16971*
C[C@@H]1CN([C@@H](C)CO)C(=O)c2cc(NC(=O)C3CC3)ccc2O[C@@H]1CN(C)Cc1ccc(Cl)c(Cl)c1	-2	-1	-8	8	3858
O=C(NCCc1ccncc1)c1ccccc1F	1	3	4	9	21712*
COc1ccc(CNC(=O)c2sc(=S)n(-c3ccc(OC)cc3)c2N)cc1	-4	2	1	-6	19355*
